The values below come from ChEMBL document CHEMBL2218924, “A broad activity screen in support of a chemogenomic map for kinase signalling research and drug discovery” (Biochem J, 2013).

In assay [1] the target is T1, Ephrin type-B receptor 1 (Homo sapiens) (UniProt P54762).
T1 sequence (whole entry): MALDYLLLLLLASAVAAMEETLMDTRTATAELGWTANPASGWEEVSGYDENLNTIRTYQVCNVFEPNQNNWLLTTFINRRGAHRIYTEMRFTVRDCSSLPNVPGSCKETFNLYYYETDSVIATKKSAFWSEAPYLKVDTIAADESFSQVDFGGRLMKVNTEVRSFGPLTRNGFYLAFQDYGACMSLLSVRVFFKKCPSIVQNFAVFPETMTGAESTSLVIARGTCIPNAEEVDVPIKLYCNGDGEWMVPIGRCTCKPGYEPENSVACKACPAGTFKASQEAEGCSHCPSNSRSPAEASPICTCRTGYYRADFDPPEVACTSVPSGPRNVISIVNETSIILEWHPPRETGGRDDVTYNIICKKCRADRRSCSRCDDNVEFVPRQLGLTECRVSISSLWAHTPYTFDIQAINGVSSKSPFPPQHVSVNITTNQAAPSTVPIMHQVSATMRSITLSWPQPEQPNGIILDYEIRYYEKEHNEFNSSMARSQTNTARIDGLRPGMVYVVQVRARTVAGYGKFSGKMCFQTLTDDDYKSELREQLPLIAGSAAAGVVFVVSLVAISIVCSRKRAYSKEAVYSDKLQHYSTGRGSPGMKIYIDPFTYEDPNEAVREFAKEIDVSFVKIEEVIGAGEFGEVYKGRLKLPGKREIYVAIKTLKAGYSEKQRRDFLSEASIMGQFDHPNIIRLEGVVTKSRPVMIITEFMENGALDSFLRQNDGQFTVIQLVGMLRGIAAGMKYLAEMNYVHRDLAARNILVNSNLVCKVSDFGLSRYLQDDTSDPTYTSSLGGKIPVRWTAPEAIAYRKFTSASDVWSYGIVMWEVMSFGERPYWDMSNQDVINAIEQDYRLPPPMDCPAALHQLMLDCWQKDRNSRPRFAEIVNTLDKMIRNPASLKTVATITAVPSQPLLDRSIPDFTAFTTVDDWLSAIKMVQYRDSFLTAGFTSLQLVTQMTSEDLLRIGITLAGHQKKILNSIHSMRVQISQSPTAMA
Conditions: at 10 µM; call rule not given here.

Assay [2] concerns the target T2, Ephrin type-B receptor 2 (Homo sapiens) (UniProt P29323).
T2 sequence (whole entry): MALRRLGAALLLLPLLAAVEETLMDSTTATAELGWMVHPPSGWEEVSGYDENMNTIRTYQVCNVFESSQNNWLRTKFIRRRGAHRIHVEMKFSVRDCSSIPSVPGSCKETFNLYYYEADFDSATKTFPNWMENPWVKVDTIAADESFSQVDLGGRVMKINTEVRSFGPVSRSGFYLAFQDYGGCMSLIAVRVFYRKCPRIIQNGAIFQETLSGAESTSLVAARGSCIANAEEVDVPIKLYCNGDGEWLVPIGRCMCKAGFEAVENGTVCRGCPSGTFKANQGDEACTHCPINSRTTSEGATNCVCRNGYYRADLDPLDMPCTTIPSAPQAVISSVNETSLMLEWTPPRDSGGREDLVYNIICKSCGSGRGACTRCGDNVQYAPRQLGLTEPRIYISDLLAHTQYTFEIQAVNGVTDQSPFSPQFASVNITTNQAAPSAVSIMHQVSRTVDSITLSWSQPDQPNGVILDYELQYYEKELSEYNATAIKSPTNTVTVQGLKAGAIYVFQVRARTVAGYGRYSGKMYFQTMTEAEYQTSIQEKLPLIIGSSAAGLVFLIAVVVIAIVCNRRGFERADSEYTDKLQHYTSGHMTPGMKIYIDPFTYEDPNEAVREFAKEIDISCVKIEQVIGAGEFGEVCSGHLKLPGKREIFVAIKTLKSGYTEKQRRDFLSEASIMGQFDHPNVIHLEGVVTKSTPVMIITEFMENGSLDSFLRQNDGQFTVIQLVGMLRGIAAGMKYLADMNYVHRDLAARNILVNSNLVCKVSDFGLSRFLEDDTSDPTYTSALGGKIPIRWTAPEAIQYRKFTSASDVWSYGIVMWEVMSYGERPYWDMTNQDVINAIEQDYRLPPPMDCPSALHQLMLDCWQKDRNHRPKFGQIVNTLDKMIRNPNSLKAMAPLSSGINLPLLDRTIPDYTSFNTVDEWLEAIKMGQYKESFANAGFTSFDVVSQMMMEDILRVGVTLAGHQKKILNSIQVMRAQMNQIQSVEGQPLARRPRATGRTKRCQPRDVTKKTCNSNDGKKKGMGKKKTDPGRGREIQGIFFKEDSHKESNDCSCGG
Particulars: at 1 µM.

For assay [3], the target named is T2, Ephrin type-B receptor 2 (Homo sapiens). Conditions: at 10 µM.
The target in assay [4] is T3, Ephrin type-B receptor 3 (Homo sapiens) (UniProt P54753).
T3 sequence (whole entry): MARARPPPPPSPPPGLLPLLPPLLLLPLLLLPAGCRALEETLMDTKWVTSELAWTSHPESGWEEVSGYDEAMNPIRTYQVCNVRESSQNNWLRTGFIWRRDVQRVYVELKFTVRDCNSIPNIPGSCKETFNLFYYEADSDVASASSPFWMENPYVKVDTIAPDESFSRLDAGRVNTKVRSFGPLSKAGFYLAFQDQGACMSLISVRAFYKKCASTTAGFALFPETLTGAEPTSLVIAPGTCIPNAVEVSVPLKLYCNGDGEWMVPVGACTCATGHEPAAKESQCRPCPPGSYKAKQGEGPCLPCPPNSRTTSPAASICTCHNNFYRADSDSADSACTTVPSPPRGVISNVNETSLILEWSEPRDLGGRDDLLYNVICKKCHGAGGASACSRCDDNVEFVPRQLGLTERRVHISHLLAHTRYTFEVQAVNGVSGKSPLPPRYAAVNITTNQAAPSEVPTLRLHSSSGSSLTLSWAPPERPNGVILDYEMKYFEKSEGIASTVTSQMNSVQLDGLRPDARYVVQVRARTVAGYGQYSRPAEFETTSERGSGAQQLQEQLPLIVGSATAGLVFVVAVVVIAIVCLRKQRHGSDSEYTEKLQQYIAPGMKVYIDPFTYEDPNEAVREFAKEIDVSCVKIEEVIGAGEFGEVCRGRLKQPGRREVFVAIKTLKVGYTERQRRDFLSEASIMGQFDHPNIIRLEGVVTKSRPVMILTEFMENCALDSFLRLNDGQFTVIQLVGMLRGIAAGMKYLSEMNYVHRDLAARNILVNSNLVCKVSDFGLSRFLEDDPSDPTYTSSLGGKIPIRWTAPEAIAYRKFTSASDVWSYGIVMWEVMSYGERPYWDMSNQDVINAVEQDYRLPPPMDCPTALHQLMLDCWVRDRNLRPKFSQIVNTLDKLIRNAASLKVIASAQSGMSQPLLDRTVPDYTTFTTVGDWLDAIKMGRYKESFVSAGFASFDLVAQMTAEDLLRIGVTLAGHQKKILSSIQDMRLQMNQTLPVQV
Conditions: at 1 µM.

Assay [5] concerns the target T3, Ephrin type-B receptor 3 (Homo sapiens). Particulars: at 10 µM.
Assay [6] addresses T4, Ephrin type-B receptor 4 (Homo sapiens) (UniProt P54760).
T4 sequence (whole entry): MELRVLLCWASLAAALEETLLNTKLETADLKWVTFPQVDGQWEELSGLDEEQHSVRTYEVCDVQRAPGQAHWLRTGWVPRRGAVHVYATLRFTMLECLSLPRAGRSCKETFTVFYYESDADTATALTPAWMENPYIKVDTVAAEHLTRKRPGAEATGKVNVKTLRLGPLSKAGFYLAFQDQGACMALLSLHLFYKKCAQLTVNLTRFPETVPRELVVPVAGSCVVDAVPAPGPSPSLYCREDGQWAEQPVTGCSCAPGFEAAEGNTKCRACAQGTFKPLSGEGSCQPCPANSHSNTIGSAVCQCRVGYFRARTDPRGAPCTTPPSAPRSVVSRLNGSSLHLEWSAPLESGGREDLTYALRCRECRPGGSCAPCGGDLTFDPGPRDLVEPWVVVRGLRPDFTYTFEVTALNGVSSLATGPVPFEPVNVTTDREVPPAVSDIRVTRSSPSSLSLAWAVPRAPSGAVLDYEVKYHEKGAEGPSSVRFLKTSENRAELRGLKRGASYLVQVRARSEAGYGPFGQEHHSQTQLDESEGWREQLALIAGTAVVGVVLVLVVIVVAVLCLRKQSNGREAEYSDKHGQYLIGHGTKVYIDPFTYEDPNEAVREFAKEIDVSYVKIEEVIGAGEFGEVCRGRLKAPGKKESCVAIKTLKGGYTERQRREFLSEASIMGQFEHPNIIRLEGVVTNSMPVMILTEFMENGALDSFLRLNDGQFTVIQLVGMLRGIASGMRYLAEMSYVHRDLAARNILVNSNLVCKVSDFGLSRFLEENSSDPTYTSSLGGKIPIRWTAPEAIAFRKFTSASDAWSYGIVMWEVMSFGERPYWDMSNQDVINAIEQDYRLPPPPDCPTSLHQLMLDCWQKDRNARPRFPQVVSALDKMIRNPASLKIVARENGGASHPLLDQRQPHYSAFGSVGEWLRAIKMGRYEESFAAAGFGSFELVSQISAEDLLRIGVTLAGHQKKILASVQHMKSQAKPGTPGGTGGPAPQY
Particulars: at 1 µM.

Assay [7] has as its target T4, Ephrin type-B receptor 4 (Homo sapiens). Particulars: at 10 µM.
In assay [8] the target is Receptor tyrosine-protein kinase erbB-4 (Homo sapiens) (UniProt Q15303). Conditions: at 1 µM.
Assay [9] has the same target. Particulars: at 10 µM.
Assay [10] has as its target Focal adhesion kinase 1 (Homo sapiens) (UniProt Q05397). Conditions: at 1 µM.

Receptor tyrosine-protein kinase erbB-4 (Homo sapiens), sequence (Q15303 whole entry): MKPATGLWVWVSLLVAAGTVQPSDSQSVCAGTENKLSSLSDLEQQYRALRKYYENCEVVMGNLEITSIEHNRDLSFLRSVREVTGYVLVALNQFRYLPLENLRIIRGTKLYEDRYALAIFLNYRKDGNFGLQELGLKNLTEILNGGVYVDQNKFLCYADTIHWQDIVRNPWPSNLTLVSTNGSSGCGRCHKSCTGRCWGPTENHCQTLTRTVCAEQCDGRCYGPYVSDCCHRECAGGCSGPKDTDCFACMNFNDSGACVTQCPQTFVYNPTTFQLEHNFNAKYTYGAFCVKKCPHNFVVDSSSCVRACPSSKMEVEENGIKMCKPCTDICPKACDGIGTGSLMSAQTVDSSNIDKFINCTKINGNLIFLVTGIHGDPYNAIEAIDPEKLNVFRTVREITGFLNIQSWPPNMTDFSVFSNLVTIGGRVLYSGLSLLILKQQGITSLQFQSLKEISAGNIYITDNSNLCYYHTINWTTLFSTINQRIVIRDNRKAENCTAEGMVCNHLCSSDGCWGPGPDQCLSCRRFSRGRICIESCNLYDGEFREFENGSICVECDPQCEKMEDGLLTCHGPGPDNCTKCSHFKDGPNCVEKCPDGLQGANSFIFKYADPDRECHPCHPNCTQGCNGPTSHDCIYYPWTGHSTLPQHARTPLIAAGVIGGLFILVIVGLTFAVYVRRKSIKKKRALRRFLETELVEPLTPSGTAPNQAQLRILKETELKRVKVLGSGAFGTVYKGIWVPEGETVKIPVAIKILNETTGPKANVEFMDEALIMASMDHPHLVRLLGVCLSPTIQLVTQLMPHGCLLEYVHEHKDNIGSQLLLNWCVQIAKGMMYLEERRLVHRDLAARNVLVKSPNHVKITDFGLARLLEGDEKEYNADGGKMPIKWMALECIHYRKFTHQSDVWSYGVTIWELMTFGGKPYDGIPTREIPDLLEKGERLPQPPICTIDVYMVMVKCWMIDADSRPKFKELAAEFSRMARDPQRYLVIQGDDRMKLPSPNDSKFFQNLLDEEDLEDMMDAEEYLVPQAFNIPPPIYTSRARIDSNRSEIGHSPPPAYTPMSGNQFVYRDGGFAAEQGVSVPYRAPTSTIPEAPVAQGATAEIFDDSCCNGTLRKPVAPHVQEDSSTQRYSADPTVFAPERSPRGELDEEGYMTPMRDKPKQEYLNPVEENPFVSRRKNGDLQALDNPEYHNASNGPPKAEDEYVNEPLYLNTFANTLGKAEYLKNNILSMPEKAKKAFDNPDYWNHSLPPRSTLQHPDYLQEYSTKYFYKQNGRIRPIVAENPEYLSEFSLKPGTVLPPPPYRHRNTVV
Focal adhesion kinase 1 (Homo sapiens), sequence (Q05397 2-1052 limits assumed): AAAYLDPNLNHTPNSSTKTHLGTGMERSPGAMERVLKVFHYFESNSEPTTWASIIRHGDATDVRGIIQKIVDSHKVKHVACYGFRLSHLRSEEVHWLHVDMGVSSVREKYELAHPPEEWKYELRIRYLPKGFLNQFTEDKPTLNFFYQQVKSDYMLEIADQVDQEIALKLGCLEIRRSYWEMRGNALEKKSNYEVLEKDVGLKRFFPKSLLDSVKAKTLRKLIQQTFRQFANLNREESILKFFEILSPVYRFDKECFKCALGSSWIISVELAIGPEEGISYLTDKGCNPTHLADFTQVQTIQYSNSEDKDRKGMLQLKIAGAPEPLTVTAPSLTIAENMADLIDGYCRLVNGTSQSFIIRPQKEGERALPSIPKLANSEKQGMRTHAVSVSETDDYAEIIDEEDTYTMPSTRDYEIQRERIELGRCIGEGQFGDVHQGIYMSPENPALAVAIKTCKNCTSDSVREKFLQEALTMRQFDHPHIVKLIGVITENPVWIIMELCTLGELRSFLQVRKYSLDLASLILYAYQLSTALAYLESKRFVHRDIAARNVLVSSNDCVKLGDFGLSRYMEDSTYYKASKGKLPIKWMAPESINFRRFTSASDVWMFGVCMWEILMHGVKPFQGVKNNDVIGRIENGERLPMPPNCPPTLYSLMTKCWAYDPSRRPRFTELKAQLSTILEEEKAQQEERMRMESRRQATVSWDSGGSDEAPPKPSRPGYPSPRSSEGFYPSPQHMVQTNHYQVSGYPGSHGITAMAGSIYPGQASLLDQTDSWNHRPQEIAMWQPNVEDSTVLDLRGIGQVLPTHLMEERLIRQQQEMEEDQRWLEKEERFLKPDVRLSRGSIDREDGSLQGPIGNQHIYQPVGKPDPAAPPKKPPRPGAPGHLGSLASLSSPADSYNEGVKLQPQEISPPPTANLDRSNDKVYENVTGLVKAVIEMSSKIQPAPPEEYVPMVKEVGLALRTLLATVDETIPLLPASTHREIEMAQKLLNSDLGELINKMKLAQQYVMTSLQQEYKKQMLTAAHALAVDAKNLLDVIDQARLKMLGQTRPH

What is called residual activity is the signal under treatment as a percentage of the control signal. Turning to `CC[n+]1c(/C=C/N(C)c2ccccc2)n(-c2ccccc2)c2ccc(-c3nc4ccccc4s3)cc21`, the residual activity in assay [1] is 56%; in [2] it was 136%; in assay [3] it was 129%; in assay [4] it was 131% (inactive); in assay [5] it was 160%; in assay [6], 114%. The residual activity in assay [7] amounted to 159%; in assay [8] it was 79%; in assay [9] it was 99%; in assay [10], 144%.
